About 14,000 (4.5%) of roughly 310,000 compounds showed an effect of 50% or more. The effect is printed as a negative number. The sample holds strong results, similar compounds and a random draw of the others, so the mix is not that of the screen.
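Note: peak tail current of the secondary pulse compared with the same well before compound.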

Sequence of human ether-à-go-go-related gene (hERG) potassium channel (Q12809 whole entry, looked up): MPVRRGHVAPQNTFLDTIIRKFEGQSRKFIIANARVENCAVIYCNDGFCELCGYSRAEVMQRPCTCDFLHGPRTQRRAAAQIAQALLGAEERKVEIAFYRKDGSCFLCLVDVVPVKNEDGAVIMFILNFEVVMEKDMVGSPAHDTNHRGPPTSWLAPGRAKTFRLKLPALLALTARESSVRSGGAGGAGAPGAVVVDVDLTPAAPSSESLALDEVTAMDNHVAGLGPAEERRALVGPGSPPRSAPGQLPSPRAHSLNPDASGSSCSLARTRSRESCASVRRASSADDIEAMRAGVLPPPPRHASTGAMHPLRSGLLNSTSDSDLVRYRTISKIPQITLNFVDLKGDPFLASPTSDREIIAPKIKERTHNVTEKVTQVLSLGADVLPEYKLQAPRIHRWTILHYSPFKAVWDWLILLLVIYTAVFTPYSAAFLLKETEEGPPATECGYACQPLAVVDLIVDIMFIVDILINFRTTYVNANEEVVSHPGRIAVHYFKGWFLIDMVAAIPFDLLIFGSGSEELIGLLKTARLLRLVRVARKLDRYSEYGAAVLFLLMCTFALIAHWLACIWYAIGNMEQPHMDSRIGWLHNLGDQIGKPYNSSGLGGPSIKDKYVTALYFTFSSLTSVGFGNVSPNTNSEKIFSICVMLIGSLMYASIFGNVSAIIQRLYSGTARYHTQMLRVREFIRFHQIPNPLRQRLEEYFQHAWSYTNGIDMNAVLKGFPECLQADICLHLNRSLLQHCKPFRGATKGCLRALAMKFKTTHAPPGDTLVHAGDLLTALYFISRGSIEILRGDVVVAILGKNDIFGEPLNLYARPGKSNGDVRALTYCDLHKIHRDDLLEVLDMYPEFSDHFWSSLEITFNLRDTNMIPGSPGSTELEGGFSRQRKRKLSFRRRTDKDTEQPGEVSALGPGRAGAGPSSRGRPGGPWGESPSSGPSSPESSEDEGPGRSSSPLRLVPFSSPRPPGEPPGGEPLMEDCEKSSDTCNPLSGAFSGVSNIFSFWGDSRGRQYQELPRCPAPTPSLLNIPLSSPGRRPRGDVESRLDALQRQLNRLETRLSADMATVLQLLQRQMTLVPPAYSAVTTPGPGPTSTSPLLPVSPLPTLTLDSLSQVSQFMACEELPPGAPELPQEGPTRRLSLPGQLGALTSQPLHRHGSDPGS

This assay concerns the target human ether-à-go-go-related gene (hERG) potassium channel (human, UniProt Q12809). As to the kind of experiment: primary screen, population patch clamp on CHO cells stably expressing hERG; higher = less effect of the substance.
In the case of `O=C(NCC(=O)N1CCOCC1)c1ccc(Br)o1`, the “hERG current change (%, negative = inhibition) at 10uM” value is reported as 17.4%.
In the case of `CCOC(=O)CSc1ncc(-c2cccc(Cl)c2)cn1`, the “hERG current change (%, negative = inhibition) at 10uM” value is -17.4%.
As to `CCOC(=O)N1CCN(C(=O)CN(c2cccc(C(F)(F)F)c2)S(=O)(=O)c2ccccc2)CC1`, the “hERG current change (%, negative = inhibition) at 10uM” value came out at -43.6%.
In the case of `CCOC(=O)N1CCC(N2Cc3cccc(C(=O)Nc4ccc(OC)c(OC)c4)c3C2=O)CC1` it was -9.58%; in that of `CN(C)CCCNC(=O)/C=C/c1ccc(OCc2c(F)cccc2Cl)cc1`, -67%.
In the case of `O=C(O)/C=C/C(=O)N1CCN(c2ccccc2F)CC1` it was 7.85%; in that of `COc1ccc(C(CC(=O)NCc2ccco2)c2ccc(F)cc2)cc1` (centres unmarked), -22.4%.
In the case of `COc1ccc(OCCOCCN2CCN(C)CC2)cc1.O=C(O)C(=O)O` it was -6.29%; in that of `O=c1c2sccc2nc(SCc2ccc([N+](=O)[O-])cc2)n1Cc1ccccn1`, -61.6%; in that of `Cc1cc(NC(=O)CCN2CCN(CCO)CC2)ccc1Br.Cl`, -4.69%.
`Cc1nc2n(n1)C(c1ccccc1)C1=C(CC(c3ccco3)CC1=O)N2` (centres unmarked): the “hERG current change (%, negative = inhibition) at 10uM” value is 11.4%.
With `CCC(NC(=O)CNC(=O)CNC(=O)c1ccc(Cl)cc1Cl)c1ccc(C)cc1` (centres unmarked), the “hERG current change (%, negative = inhibition) at 10uM” value is on record as 22.2%.
Consider `Cn1c(CNC(=O)CNC(=O)Cc2ccc(Cl)cc2)cc(=O)n(C)c1=O`, for which the “hERG current change (%, negative = inhibition) at 10uM” value was 18.9%.
For the molecule `COc1ccccc1N1CCN(Cc2cccc(OC)c2O)CC1`, the “hERG current change (%, negative = inhibition) at 10uM” value was -64.9%.
In the case of `COc1ccc(-n2ncc(C(=O)N3CCN(c4ccc(F)cc4)CC3)c2C)cc1`, the “hERG current change (%, negative = inhibition) at 10uM” value is -22.6%.
In the case of `COC(=O)c1cn(CC(=O)N2CCCCCC2)c2ccccc12` it was -40.1%; in that of `O=C(CCN1CCN(c2ccccc2F)CC1)Nc1ccccc1Cl`, -2.49%.
In the case of `CCOc1ccc(N2CC(C(=O)N3CCCc4ccccc43)CC2=O)cc1` (centres unmarked) it was -62.6%; in that of `COC(=O)CSc1nc2c(c(=O)[nH]c(=O)n2C)n1CCC(C)C`, -3.93%.
In the case of `CCn1cc(C(=O)NCC2CCCO2)c(=O)c2cc(S(=O)(=O)N3CCCCC3)ccc21` (centres unmarked), the “hERG current change (%, negative = inhibition) at 10uM” value is reported as -34%.
Regarding `O=C(c1ccc(OC2CCN(C/C=C/c3ccccc3)CC2)cc1)N1CCCC1`, the “hERG current change (%, negative = inhibition) at 10uM” value was -75.7%.
In the case of `CCOC(=O)c1ccc2cccc(C)n2c1=O` it was 3.05%.
On to `CCOC(=O)c1cnc2ccccc2c1NCCO`, for which the “hERG current change (%, negative = inhibition) at 10uM” value came out at -34.8%.
Consider `CCN(CC)CCNC(=O)c1cc(-c2ccco2)nc2ccccc12.Cl`, for which the “hERG current change (%, negative = inhibition) at 10uM” value is recorded as -65.5%.
In the case of `CCOC(=O)C1CCCN(Cc2ccc(-c3ccccc3)cc2)C1` (centres unmarked) it was -10.5%; in that of `Cc1ccc(C(=O)N2CCN(c3ccc(NC(=O)c4cccnc4Cl)cc3)CC2)cc1`, -27.8%.
In the case of `C[C@H]1CCCC(=O)CCCCCc2cc(O)cc(O)c2C(=O)O1`, the “hERG current change (%, negative = inhibition) at 10uM” value turned out to be -0.0905%.
In the case of `Cc1ccc(C(=O)NC2CCN(CC(=O)Nc3cccc([N+](=O)[O-])c3)CC2)cc1` it was -71.4%; in that of `CCCCn1nc(C(=O)N2CCc3ccccc32)c2ccccc2c1=O`, -28.4%.
As for `COc1cc2c(cc1OC)-c1c3c(cc4c1[C@@H](C2)N(C)CC4)OCO3`, the “hERG current change (%, negative = inhibition) at 10uM” value is given as -31.7%.
For the molecule `Cl.Cn1c(=N)n(CC(O)c2cccc3ccccc23)c2ccccc21` (centres unmarked), the “hERG current change (%, negative = inhibition) at 10uM” value was -67%.
In the case of `CCN(CC)CCNC(=O)c1cc2c(s1)-c1ccccc1SC2` it was -77.8%.
In the case of `S=C(Nc1ccc(Br)cc1)Nc1ccc2c(c1)OCCO2` it was 20.5%; in that of `CS(=O)(=O)N1CCN(c2ccccc2NC(=O)c2ccc([N+](=O)[O-])o2)CC1`, -25.2%; in that of `COc1cccc(CSc2nnnn2-c2ccc(O)cc2)c1`, -18.5%.
`O=C(N/N=C\c1ccc([N+](=O)[O-])o1)C1COc2ccccc2O1` (centres unmarked): the “hERG current change (%, negative = inhibition) at 10uM” value is given as -67.4%.
In the case of `CCN(CC)S(=O)(=O)c1ccc(NC(=O)c2cc(C(=O)OC)cc([N+](=O)[O-])c2)cc1` it was 10.3%; in that of `CCOC(=O)C1CCN(S(=O)(=O)c2ccc(OC)c(C(=O)N3CCCCC3)c2)CC1`, 12.5%; in that of `Fc1ccc(C2CCCN2Cc2nc(Cc3ccccc3)no2)cc1` (centres unmarked), -15.2%.
Regarding `OCCCc1nc2ccccc2n1CCCCOc1ccccc1`, the “hERG current change (%, negative = inhibition) at 10uM” value is on record as -57.2%.
On to `Cc1cc(=O)oc2cc(OCC(=O)N3CCN(c4ccccc4)CC3)ccc12`, for which the “hERG current change (%, negative = inhibition) at 10uM” value was -36.6%.
In the case of `O=C(CSc1nc(-c2ccccc2)cs1)N1CCc2ccccc21` it was 3.61%.
For the molecule `COc1ccc(CC(=O)NCCS(=O)(=O)N2CCN(c3ccccc3OC)CC2)cc1`, the “hERG current change (%, negative = inhibition) at 10uM” value is recorded as -17.1%.
As to `Cc1ccc(C(=O)NC2CCSC2=O)cc1` (centres unmarked), the “hERG current change (%, negative = inhibition) at 10uM” value is on record as 7.89%.
In the case of `O=C(CN1CCN(CC(=O)Nc2ccc(-c3ccccc3)cc2)CC1)Nc1ccc(F)cc1` it was -66.2%; in that of `C/C=C/c1cc(CN2CCN(c3ccccc3)CC2)c(O)c(OC)c1`, -32%.
For `CCCCCC(=O)N1CC2(CC(c3cccc(NC(=O)CC(c4ccccc4)c4ccccc4)c3)=NO2)C[C@@H]1C(N)=O` (some centres unmarked), the “hERG current change (%, negative = inhibition) at 10uM” value came out at 11.4%.
In the case of `OCCC1CN(Cc2ccc(-c3ccco3)cc2)CCN1Cc1ccsc1` (centres unmarked) it was -53.8%.
In the case of `COc1ccc(S(=O)(=O)CCC(=O)N2CCN(c3ccc(F)cc3)CC2)cc1` it was -59.7%; in that of `O=C(O)C12C3CCCC1C32c1ccccc1` (centres unmarked), 21.7%; in that of `CS(=O)(=O)N1CCN(CCN2C(=O)c3cccc4cccc(c34)C2=O)CC1`, 7.17%.
In the case of `CCOC(=O)N1CCC(N2C(=O)c3ccccc3C2Nc2ccc3c(c2)OCCO3)CC1` (centres unmarked) it was -7.43%; in that of `O=C(NCc1ccccc1)C1(CC2CC(c3ccccc3)=NO2)CCNCC1` (centres unmarked), -7.21%; in that of `Cc1nc2ccc(NC(=O)c3cccs3)cc2s1`, 19.8%.
With `CC1(C)Cc2c(sc3nc(NCCN4CCOCC4)n4ncnc4c23)CO1`, the “hERG current change (%, negative = inhibition) at 10uM” value is given as -5.72%.
As to `CS(=O)(=O)N(CC(=O)NCc1ccncc1)C1CCCCC1`, the “hERG current change (%, negative = inhibition) at 10uM” value came to 1.91%.
In the case of `COc1ccc2[nH]c(=O)c(CN(CCCN(C)C)C(=O)Nc3ccc(F)cc3)cc2c1` it was -65.7%; in that of `COc1ccc(-c2nn(-c3ccccc3)cc2CN2CCCO2)c(F)c1`, 3.95%; in that of `COc1ccc(C2CC(C(F)(F)F)n3nc(C(=O)Nc4ccc5c(c4)OCO5)cc3N2)cc1` (centres unmarked), 10.5%.

Source of the values: PMC4336329 (PLoS ONE, 2015).
